Active and inactive are the calls of the source.

Assay [1] has as its target Albumin (Bos taurus) (UniProt P02769). The assay can be described thus: compounds binding labelled BSA control protein – biochemical, small-molecule microarray, Alexa647 label, 635/667 nm fluorescence, artefact control for SMM control protein annotation, profiling panel (AID 1118).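 Further: score merges 667 nm emission intensity and signal-to-noise per printed compound spot.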 Particulars: BSA-A647 binding, fluorescence 635 nm, higher = more signal.
Assay [2] can be described thus: probe aXIP binding to arrayed compounds – biochemical, NeuroSMM set, 635/667 nm fluorescence, primary screen (AID 1119).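 Further: probe is the protein aXip251-270 applied at 1 µg/mL to compound-printed slides; binding of probe to printed compounds measured as 667 nm fluorescence plus signal to noise.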 Particulars: small-molecule microarray, higher = more signal, called active from +8 up or from −8 down.
Assay [3] is described as follows: probe aNOTCH3 binding on compound microarray – biochemical, small-molecule microarray, 635/667 nm fluorescence, primary screen (AID 1120).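 Further: probe is a biotin-tagged antibody raised against NOTCH3 rather than NOTCH3 protein; score merges spot fluorescence near 667 nm with spot signal to noise.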 Particulars: higher = more signal.
A short description of assay [4]: probe aNOTCH2 binding on compound microarray – biochemical, small-molecule microarray, 635/667 nm fluorescence, primary screen (AID 1121).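 Further: score merges feature fluorescence read at 667 nm with its signal to noise.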 Particulars: higher = more signal.
In assay [5] the target is Carbonic anhydrase 2 (Homo sapiens) (UniProt P00918). The assay can be described thus: compounds binding carbonic anhydrase 2 – biochemical, small-molecule microarray, Alexa647-labelled CAII, profiling panel (AID 1122). Particulars: CAII-A647 binding fluorescence, higher = more signal.
Assay [6] is described as follows: COS7 lysate on small-molecule microarray, probe aHis, 635 nm (AID 1123).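 Further: z-score combines 667nm fluorescence intensity with signal-to-noise per printed compound spot.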 Particulars: COS7 cell lysate, fluorescence, higher = more signal.
The nature of assay [7]: probe aLAP1 signal on lysate-treated microarray – cell lysate, small-molecule microarray, COS7 lysate, primary screen (AID 1124).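 Further: lysate comes from COS7 cells expressing LAP1 and is applied at 0.3 µg/mL; score merges spot fluorescence near 667 nm with signal-to-noise over triplicate slides.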 Particulars: probe aLAP1, fluorescence, higher = more signal.
Assay [8] relates to Sam68 (KHDRBS1). As to the kind of experiment: compounds binding KHDRBS1 protein – biochemical, small-molecule microarray, 635 nm fluorescence, primary screen (AID 1125).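 Further: score merges 667 nm channel intensity with signal to noise over triplicate slides.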 Particulars: higher = more signal.
The subject of assay [9] is Chordin-like protein 2 (CHRDL2). The assay can be described thus: compounds binding chordin-like 2 – biochemical, small-molecule microarray, 635 nm fluorescence, primary screen (AID 1126).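 Further: printed compound slides probed with Chrdl2 protein at 4 µg/mL for 1 h at 4 C; score merges 667 nm emission intensity with signal to noise over three replicate slides.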 Particulars: fluorescence 635 nm, higher = more signal.
For assay [10], the target named is Concanavalin-A (Canavalia ensiformis) (UniProt P02866). As to the kind of experiment: compounds binding concanavalin A lectin – biochemical, small-molecule microarray, Alexa647 label, 635 nm, artefact control for SMM control protein annotation, primary screen (AID 1127).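 Further: z combines 667 nm emission intensity with signal-to-noise across three replicate slides.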 Particulars: ConA-A647 binding fluorescence, higher = more signal.
Sequence of Concanavalin-A (Canavalia ensiformis) (P02866 whole entry, looked up): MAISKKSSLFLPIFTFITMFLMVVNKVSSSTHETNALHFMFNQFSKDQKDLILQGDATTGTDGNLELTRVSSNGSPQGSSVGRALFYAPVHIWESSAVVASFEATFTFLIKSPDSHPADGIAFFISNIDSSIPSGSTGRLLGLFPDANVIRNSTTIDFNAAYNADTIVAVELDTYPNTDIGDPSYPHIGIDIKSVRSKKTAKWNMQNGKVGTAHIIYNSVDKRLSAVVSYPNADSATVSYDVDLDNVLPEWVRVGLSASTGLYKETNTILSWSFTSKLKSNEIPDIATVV
Assay [11] can be described thus: compounds binding Alexa647 anti-His antibody – biochemical, small-molecule microarray, 635 nm fluorescence, artefact control for SMM control protein annotation, primary screen (AID 1128).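 Further: score merges feature fluorescence with signal-to-noise for each printed compound spot.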 Particulars: higher = more signal.
For assay [12], the system named is Human papillomavirus type 1a E7 protein (residues 1-88). The assay can be described thus: HPV1a E7 small-molecule binders, primary screen, biochemical, small-molecule microarray, residues 1-88, 635 nm (AID 1129). Particulars: small-molecule microarray binding, fluorescence 635 nm; higher = more signal.
Assay [13] concerns the target Focal adhesion kinase 1 (Homo sapiens) (UniProt Q05397). The assay can be described thus: PTK2 protein binding on printed compound slides – biochemical, small-molecule microarray, 635/667 nm fluorescence, BSA, DTT, primary screen (AID 1130).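 Further: composite of spot emission at 667 nm and signal to noise over triplicate slides.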 Particulars: 635 nm fluorescence, higher = more signal.
Assay [14] relates to Fibrinogen (Alexa647-labelled). The assay can be described thus: Alexa647-fibrinogen binding to printed small molecules – biochemical, small-molecule microarray, 635/667 nm fluorescence, artefact control for SMM control-protein annotation, profiling panel (AID 1131).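 Further: z-score merges 667 nm fluorescence with per-spot signal-to-noise over triplicate slides.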 Particulars: fibrinogen-A647 binding fluorescence, higher = more signal.
The target in assay [15] is Follistatin (Homo sapiens) (UniProt P19883). As to the kind of experiment: FST protein binding to printed compounds – biochemical, small-molecule microarray, 635/667 nm fluorescence, primary screen (AID 1132). Particulars: 635 nm fluorescence, higher = more signal.
Sequence of Follistatin (Homo sapiens) (P19883 whole entry, looked up): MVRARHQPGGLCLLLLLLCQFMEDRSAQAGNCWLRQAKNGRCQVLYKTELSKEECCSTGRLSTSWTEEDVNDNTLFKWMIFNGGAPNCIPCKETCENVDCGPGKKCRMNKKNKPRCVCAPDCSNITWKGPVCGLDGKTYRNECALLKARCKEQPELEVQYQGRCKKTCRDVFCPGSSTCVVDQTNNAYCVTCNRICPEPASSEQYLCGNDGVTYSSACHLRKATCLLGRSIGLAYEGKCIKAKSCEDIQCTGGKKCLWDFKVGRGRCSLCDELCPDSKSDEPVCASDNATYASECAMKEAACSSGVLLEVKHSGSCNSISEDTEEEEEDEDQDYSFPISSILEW
Assay [16] deals with Fibroblast growth factor 2 (Homo sapiens) (UniProt P09038). As to the kind of experiment: basic fibroblast growth factor binding to printed compounds – biochemical, small-molecule microarray, 635/667 nm fluorescence, primary screen (AID 1133). Particulars: FGF2, fluorescence 635/667, higher = more signal.
Sequence of Fibroblast growth factor 2 (Homo sapiens) (P09038 whole entry, looked up): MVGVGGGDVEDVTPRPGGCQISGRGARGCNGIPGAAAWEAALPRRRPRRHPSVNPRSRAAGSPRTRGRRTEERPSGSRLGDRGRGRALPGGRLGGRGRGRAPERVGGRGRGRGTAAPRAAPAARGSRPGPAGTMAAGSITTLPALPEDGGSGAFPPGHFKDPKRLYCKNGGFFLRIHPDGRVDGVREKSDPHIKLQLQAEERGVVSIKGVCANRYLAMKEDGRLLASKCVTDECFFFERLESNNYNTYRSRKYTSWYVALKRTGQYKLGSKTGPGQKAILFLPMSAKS
Assay [17] can be described thus: JC-1 mitochondrial potential readout, lung cancer cells – cell-based, A549, JC-1 fluorescence, basal, 24 h, 100 nL, profiling panel (AID 1138).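 Further: A549 lung adenocarcinoma cells under basal conditions with no added stimulus; test concentration not given here.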 Particulars: higher = more signal.
In assay [18] the test system is Lefty1. As to the kind of experiment: Lefty1 protein binding to printed compounds – biochemical, small-molecule microarray, 635/667 nm fluorescence, primary screen (AID 1139). Particulars: fluorescence 635/667, higher = more signal.
The subject of assay [19] is wheat germ agglutinin (Triticum aestivum), Alexa647-labelled. The assay can be described thus: Alexa647-WGA lectin binding to printed small molecules – biochemical, small-molecule microarray, 635/667 nm fluorescence, artefact control for SMM control-protein annotation, profiling panel (AID 1140).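 Further: score merges 667 nm feature emission with signal to noise over triplicate slides.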 Particulars: WGA-A647 binding, 635 nm fluorescence, higher = more signal.
Assay [20] concerns the target Luciferin 4-monooxygenase (Photinus pyralis) (UniProt P08659). As to the kind of experiment: inhibition of purified Photinus pyralis luciferase – biochemical, luminescence, purified enzyme, 2006 set, primary screen (AID 1141).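 Further: cell-free assay with purified firefly luciferase at 100 ng per well in PBS; test concentration not given here.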 Particulars: purified firefly luciferase, SteadyGlo luminescence, 30 min; higher = more signal, called active from +8 up or from −8 down.

Sequence of Albumin (Bos taurus) (P02769 whole entry, looked up): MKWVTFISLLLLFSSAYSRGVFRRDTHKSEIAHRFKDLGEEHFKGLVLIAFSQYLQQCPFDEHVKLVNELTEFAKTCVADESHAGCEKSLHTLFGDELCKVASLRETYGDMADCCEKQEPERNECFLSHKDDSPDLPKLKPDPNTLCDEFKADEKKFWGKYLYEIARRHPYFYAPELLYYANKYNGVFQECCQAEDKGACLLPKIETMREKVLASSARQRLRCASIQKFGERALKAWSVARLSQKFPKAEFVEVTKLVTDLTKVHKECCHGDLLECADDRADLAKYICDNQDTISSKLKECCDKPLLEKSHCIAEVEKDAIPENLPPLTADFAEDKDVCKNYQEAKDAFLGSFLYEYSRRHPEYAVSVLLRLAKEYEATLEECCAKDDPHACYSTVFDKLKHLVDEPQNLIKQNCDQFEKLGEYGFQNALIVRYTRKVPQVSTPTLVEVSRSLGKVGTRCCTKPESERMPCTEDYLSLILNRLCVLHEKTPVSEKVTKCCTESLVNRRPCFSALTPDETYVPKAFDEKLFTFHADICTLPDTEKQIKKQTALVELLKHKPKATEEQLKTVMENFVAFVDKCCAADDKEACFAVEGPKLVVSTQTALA
Sequence of Luciferin 4-monooxygenase (Photinus pyralis) (P08659 whole entry, looked up): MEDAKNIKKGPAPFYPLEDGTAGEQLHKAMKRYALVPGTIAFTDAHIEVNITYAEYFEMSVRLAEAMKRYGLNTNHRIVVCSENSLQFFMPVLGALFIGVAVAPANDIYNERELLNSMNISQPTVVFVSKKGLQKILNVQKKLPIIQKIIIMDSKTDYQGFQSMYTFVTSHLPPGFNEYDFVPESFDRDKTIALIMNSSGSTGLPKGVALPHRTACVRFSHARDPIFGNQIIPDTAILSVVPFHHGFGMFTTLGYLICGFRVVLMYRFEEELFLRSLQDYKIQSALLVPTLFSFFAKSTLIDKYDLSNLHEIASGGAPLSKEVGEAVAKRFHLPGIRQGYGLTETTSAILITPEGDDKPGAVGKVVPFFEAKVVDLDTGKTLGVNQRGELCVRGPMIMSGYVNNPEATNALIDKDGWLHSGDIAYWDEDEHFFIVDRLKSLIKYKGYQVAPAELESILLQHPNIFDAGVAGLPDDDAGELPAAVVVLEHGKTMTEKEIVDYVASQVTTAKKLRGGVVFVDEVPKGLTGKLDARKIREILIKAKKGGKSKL
Sequence of Focal adhesion kinase 1 (Homo sapiens) (Q05397 whole entry, looked up): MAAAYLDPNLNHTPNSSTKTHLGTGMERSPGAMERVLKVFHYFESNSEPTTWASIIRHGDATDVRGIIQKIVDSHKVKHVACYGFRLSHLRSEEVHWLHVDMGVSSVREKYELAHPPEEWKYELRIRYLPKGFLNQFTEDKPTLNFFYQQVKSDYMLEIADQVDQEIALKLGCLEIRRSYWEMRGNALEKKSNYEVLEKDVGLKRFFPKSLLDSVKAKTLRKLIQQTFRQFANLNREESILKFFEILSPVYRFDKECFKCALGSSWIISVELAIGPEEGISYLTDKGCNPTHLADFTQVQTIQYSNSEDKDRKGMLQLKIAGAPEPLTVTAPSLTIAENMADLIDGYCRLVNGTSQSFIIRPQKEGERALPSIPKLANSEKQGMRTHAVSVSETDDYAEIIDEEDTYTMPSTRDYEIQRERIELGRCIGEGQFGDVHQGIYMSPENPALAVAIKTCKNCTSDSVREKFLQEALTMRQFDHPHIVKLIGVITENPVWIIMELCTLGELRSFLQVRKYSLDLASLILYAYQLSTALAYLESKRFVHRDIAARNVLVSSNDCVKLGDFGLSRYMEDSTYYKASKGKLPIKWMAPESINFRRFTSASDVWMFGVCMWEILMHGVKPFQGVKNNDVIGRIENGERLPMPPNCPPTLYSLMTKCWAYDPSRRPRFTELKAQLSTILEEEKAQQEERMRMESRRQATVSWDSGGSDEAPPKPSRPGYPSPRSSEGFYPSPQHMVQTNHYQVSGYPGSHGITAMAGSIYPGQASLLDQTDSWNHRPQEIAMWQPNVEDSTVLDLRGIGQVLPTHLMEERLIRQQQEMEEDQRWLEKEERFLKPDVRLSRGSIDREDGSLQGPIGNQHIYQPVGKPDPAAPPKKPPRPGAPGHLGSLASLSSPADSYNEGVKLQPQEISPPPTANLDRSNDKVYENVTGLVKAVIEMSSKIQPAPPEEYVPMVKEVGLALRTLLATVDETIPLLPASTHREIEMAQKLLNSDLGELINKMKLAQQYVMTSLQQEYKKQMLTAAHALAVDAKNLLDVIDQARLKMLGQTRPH

As for `COc1ccc(O[C@H]2C=C[C@@H](c3ccccc3)O[C@@H]2COC(=O)N2CCCCC2)cc1`, the composite z-score in assay [1] was -0.725; in assay [3] it was -0.131; in assay [4], -0.111; in assay [5], -0.29; in assay [6], -0.482; in [7], 0.0033. Besides, the composite z-score in assay [8] was -0.907; in assay [9], 0.387; in assay [10], -0.578; in assay [11], -0.475; in assay [12] it was -1.23; in assay [13], -0.073. In addition, the composite z-score is -0.528 in [14]; 0.12 in [15]; 0.571 in assay [16]; 0.225 in assay [18]; -0.249 in [19]. For the same molecule, in assay [2], the composite Z-score was 0.0229 (inactive). In addition, the results for the z-score in assay [17] and in assay [20] were -0.433 and 0.711 (inactive), respectively.

For the molecule `C[C@@H]1CCC2C(=O)N(Cc3ccccc3)C[C@@H](O)CN2[C@H]1c1ccc(Br)cc1` (stereo not given in full), the composite z-score in [1] was 0.33; in assay [3], -0.0362; in [4], -0.176; in assay [5] it was 0.375; in [6], 0.669; in assay [7], -0.0066. In addition, the composite z-score in assay [8] was 0.621; in assay [9], 0.374; in assay [10] it was 0.646; in [11], 0.737; in assay [12] it was 0.0101; in assay [13], -0.24. The composite z-score was found to be 0.909 in assay [14]; 0.49 in assay [15]; 0.425 in assay [16]; 0.399 in assay [18]; 0.623 in assay [19]. For the same molecule, in assay [2], the composite Z-score is 0.0923 (inactive). The values for the z-score in assay [17] and in assay [20] were 1.89 and -1.86 (inactive), respectively.

Consider `CCOC(=O)NN=C1C[C@@H](O)[C@@H](O)[C@@H]2[C@@H]3C(=O)N(C[C@@H]4CCCO4)C(=O)[C@@H]3CC[C@@H]12`, for which the composite z-score is 0.16 in assay [1]; 0.0927 in assay [3]; -0.166 in assay [4]; 0.0815 in [5]; 0.361 in assay [6]; 0.649 in assay [7]. Besides, the composite z-score in assay [8] is 0.339; in [9] it was 0.0214; in assay [10], 0.437; in assay [11], 0.193; in [12], 0.329; in [13], 0.295. Besides, the composite z-score in [14] is 0.216; in [15], 0.306; in assay [16] it was 0.436; in [18], 0.344; in [19], 0.386. Also, the composite Z-score in [2] was -0.354 (inactive). The z-score is 0.39 in assay [17] and -0.439 (inactive) in assay [20].

For `CC(C)=CCCC(C)=CCON=C1C[C@@H](O)[C@@H](O)[C@@H]2[C@@H]3C(=O)N(C[C@@H]4CCCO4)C(=O)[C@@H]3CC[C@@H]12`, the composite z-score in [1] is -0.506; in [3], -0.0328; in [4], -0.0907; in assay [5], 0.452; in assay [6] it was 0.877; in [7], -0.108. Besides, the composite z-score in [8] stood at 1.3; in assay [9] it was 1.39; in [10], 0.296; in [11], 0.875; in assay [12], 1.13; in assay [13], 0.121. Besides, the composite z-score in assay [14] was 0.971; in assay [15], 1.06; in assay [16], 1.07; in [18] it was 1.26; in [19], 0.59. Also, the composite Z-score in assay [2] was 2.86 (inactive). Besides, the z-score is -0.26 in assay [17] and 0.722 (inactive) in [20].

With `CO[C@@H]1COC(=O)CC=C[C@@H](C)COC(=O)[C@H](COCc2ccccc2)NC(=O)CC=C[C@H]1C`, the composite z-score in [1] is -1.2; in assay [3], -0.111; in [4], -0.108; in assay [5] it was -0.788; in assay [6], -0.843; in assay [7], 0.864. Further, the composite z-score is -0.597 in assay [8]; 1.48 in assay [9]; -2.62 in [10]; -0.105 in assay [11]; -1.04 in assay [12]; -0.765 in assay [13]. The composite z-score in assay [14] is -1.55; in [15], 1.24; in assay [16], 1.73; in assay [18], 1.57; in assay [19] it was -0.672. Further, in [2], the composite Z-score is 1.13 (inactive). Further, the figures for the z-score in [17] and in assay [20] were -0.378 and -0.336 (inactive), respectively.

With `O=C1C[C@@H](O)[C@@H](O)[C@@H]2[C@@H]3C(=O)N(C4CCCCC4)C(=O)[C@@H]3CC[C@H]12`, the composite z-score in assay [1] was 0.258; in [3], 0.0208; in [4], -0.0761; in [5] it was 0.168; in assay [6], 0.323; in assay [7], -0.505. Besides, the composite z-score was 0.742 in assay [8]; 0.325 in [9]; 0.564 in assay [10]; 0.335 in [11]; 0.949 in [12]; 0.329 in assay [13]. Moreover, the composite z-score in [14] is 0.583; in [15] it was 0.525; in [16], 0.521; in assay [18], 0.422; in assay [19], 0.103. The composite Z-score in assay [2] was -0.236 (inactive). Also, the z-score in [17] was -0.338; in [20], -0.163 (inactive).

Regarding `COCCOC(=O)N1C(=O)[C@@]2(c3cc(C#Cc4ccc(OC)cc4)ccc31)[C@H](C(=O)N1CCN(c3ncccn3)CC1)[C@H]1C(=O)O[C@H](c3ccccc3)[C@H](c3ccccc3)N1[C@@H]2c1ccc(OCCO)cc1`, the composite z-score in assay [1] is -0.447; in assay [3], 0.311; in assay [4], 0.0966; in [5], 0.31; in assay [6] it was 1.1; in [7] it was 0.634. In addition, the composite z-score in [8] came to 0.556; in assay [9] it was 0.792; in assay [10], 1.08; in [11], 0.233; in assay [12], 0.202; in assay [13], 0.253. In addition, the composite z-score in [14] was found to be 0.274; in assay [15] it was 1.26; in assay [16], 1.06; in assay [18], 0.786; in assay [19] it was 0.769. Further, the composite Z-score in assay [2] is 0.549 (inactive). Besides, the values for the z-score in [17] and in [20] were -1.15 and -0.411 (inactive), respectively.

With `COCC(=C=CC[C@@H](O)c1ccccc1OCCO)CCO`, the composite z-score in [1] is -0.0934; in assay [3], 0.0596; in assay [4], -0.0811; in [5], 0.763; in [6] it was 0.994; in assay [7], -0.0546. Moreover, the composite z-score is 0.567 in assay [8]; 0.22 in assay [9]; -0.192 in assay [10]; 0.0272 in assay [11]; 0.534 in assay [12]; 0.208 in assay [13]. The composite z-score in assay [14] is 0.664; in assay [15], 0.768; in assay [16], 1.46; in assay [18], 0.409; in assay [19] it was -0.0571. Besides, in assay [2], the composite Z-score was 0.493 (inactive). Besides, the z-score in assay [17] was 1.51; in assay [20], -2.02 (inactive).

As to `CO[C@H]1O[C@H](CO)[C@@H](OC(=O)Nc2ccc3c(c2)OCO3)[C@H](OC(=O)Nc2ccccc2-c2ccccc2)[C@@H]1OC(=O)Nc1ccccc1-c1ccccc1`, the composite z-score in [1] stood at 0.929; in assay [3] it was 0.276; in assay [4], 0.186; in [5], 0.543; in [6] it was 2.08; in assay [7], 0.429. Besides, the composite z-score in [8] is 1.28; in assay [9], -0.116; in [10], 1.17; in assay [11] it was 1.84; in assay [12], 1.18; in assay [13] it was 0.195. Further, the composite z-score was 0.987 in assay [14]; 1.14 in [15]; 1.68 in assay [16]; 0.186 in assay [18]; 1 in assay [19]. For the same molecule, the composite Z-score in assay [2] was 0.558 (inactive). Further, the z-score in [17] is -0.604; in [20], -0.485 (inactive).

The record behind these values is PubChem BioAssay.
